About 560 (40%) of roughly 1,400 compounds were called active. The set was probably picked from earlier hits. This is one part of the list. A number with no mark means an inactive call.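 The calls were made as follows: active = mean inhibition over duplicate tests at 10 µM above 50%; inactive = the rest.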
Test: ASC/caspase-1 reporter retest in S. cerevisiae at one dose, specificity check for NALP1 project (AID 488857)
Settings: S. cerevisiae ASC/Caspase-1, beta-galactosidase luminescence, 24 h; at 10 µM; stronger effect = higher value

SMILES	inhibition
COc1ccc(OCCCC(=O)NCCc2ccccc2)cc1	51.9% (active)
Clc1ccc(OCCOCCN2CCc3ccccc3C2)c(Cl)c1	58.2% (active)
CC1(C)NC(=O)N(CCCCOc2ccc3ccccc3c2Cl)C1=O	48.8%
CC(=O)Nc1ccc(C(=O)CSc2nnc(Cc3ccccc3)o2)cc1	24.2%
CC(=O)Nc1cccc(OCCCNC(=O)C2CCC2)c1	39.1%
Clc1cccc(OCCN2CCN(CCOc3cccc(Cl)c3)CC2)c1	65.6% (active)
O=C(c1ccc(S(=O)(=O)c2ccccc2)cc1)N1CCCCCC1	31.9%
N#CC(C#N)=C(Nc1ccc(F)cc1)SCc1cccc(Br)c1	83.2% (active)
O=C(O)c1cccnc1C(=O)N1CCc2c([nH]c3ccccc23)C1C(F)(F)F (stereo unspecified)	18.5%
CCN(CC)c1ccc(NC(=O)Cn2cc3c(n2)CCC(C)C3)c(C)c1 (stereo unspecified)	51.1% (active)
CN1CCN(C2=C(Cl)C(=O)C(c3cnc(N4CCCCC4)s3)=C(Cl)C2=O)CC1	41.3%
COc1ccc(/C=N/N2CCOCC2)cc1COc1ccc(Cl)cc1	61% (active)
CC(C)Cc1nnc(NC(=O)CSc2nc(N)cc(=O)[nH]2)s1	25.6%
Cc1cc(C)c(S(=O)(=O)Nc2ccc(OCC(=O)O)cc2)c(C)c1	29.1%
C=CCNCCOc1ccc(C(C)(C)c2ccccc2)cc1	56.8% (active)
COc1ccccc1N1C(=O)C2CCC(c3ccccc3)CC2C1=O (stereo unspecified)	27.9%
COc1cc(-c2nc(C(F)(F)F)c(OC)o2)cc(OC)c1OC	44.9%
CC(C)Sc1nnc([C@H](Cc2ccccc2)NC(=O)OC(C)(C)C)o1	41.7%
O=C(COC(=O)Cc1c(F)cccc1Cl)NCCC1=CCCCC1	61.6% (active)
O=C1c2ccsc2SCCN1Cc1c(Cl)cccc1Cl	56.2% (active)
CN1CCN(S(=O)(=O)c2ccc(NC(=S)NC(=O)C(C)(C)C)cc2)CC1	31.6%
Cc1cc(C)cc(NS(=O)(=O)c2ccc(NC(=S)NC(=O)c3ccc(Br)o3)cc2)c1	43.1%

SMILES	inhibition
O=C(Nc1cccnc1)Nc1ccc2c(c1)OCO2	43.5%
COC(=O)c1ccccc1SC1CC(=O)N(c2ccccc2)C1=O (stereo unspecified)	49.2%
O=C(CSCc1ccc(F)cc1)NCc1ccco1	47.5%
C=C1SC(Nc2c(C)cccc2C)=NC12CCCCC2	47.3%
Cc1nc2cc(C(=O)NCc3ccc4c(c3)OCO4)ccc2n1-c1ccc(Br)cc1	58.9% (active)
O=c1c(F)cn(C2CCCO2)c(=O)n1Cc1c(F)cccc1Cl (stereo unspecified)	33.2%
Cc1csc(NC(=O)CCc2ccc(S(=O)(=O)N3CCOCC3)cc2)n1	40.8%
CC1CCCN(CCCOc2ccc(Cl)cc2Br)C1 (stereo unspecified)	64.8% (active)
Cc1cccc(/C(N)=N/OC(=O)c2cccc3ccccc23)c1	52.9% (active)
Cc1cc(C)cc(Cn2ncc(Cl)c(Cl)c2=O)c1	57.6% (active)
N#CC1(C#N)CC(C=O)=C(N)C1(C#N)CC(=O)C12CC3CC(CC(C3)C1)C2 (stereo unspecified)	35.1%
Cc1ccc2sc(N(CCCN(C)C)C(=O)CCS(=O)(=O)c3ccccc3)nc2c1C	92.2% (active)
CNC(=S)N/N=C/c1cc(Br)cc(Br)c1O	85.5% (active)
O=c1sc(Nc2ccccc2)nc2ccsc12	77.2% (active)
CCCCCCCCCCCCCCCC[n+]1cccc2ccccc21	93.7% (active)
O=C(Nc1cc(N2CCOCC2)ncn1)NC1(C(F)(F)F)Oc2ccc(Cl)cc2O1 (stereo unspecified)	36.8%
CSc1sc(C(=O)N2CCc3ccccc32)cc1S(=O)(=O)C(C)C	30%
CCOC(=O)C1=NN(C(=O)c2ccc(C)cc2)C(O)(c2ccc(Cl)cc2)C1 (stereo unspecified)	50.6% (active)
CC(C)(C)C(=O)NC1CCN(S(=O)(=O)c2ccc(C(F)(F)F)cc2)CC1	23.1%
O=[N+]([O-])c1cc(Cc2ccccc2)cc(C=Nc2ccc(N3CCOCC3)cc2)c1O	51.5% (active)
CCOc1ccccc1C(=O)OCC(=O)Nc1ccc(N2CCCCC2)cc1	67.3% (active)
CCCCCCC1CCC(C(=O)Nn2c(C)nc3ccccc3c2=O)CC1 (stereo unspecified)	49%

SMILES	inhibition
Cc1ccc(/C(COc2ccccc2O)=N\O)cc1	47.8%
Fc1ccc(Nc2ccnc(Nc3ccc(F)cc3)n2)cc1	46.8%
Nc1ccc(Oc2cccc(Oc3ccc(N)cc3)c2)cc1	48%
O=P(CCCCCCCCCP(=O)(c1ccccc1)c1ccccc1)(c1ccccc1)c1ccccc1	47.2%
Cc1nc(NC(=O)CCc2ccccc2)ccc1Br	63.3% (active)
CS(=O)(=O)N(Cc1ccccc1)c1ccc(C(=O)Nc2cccnc2)cc1	36%
COC(=O)c1ccc(NC(=O)CN2C(=O)CNC2=O)cc1	30.4%
CCn1c(C(=O)N2CCc3ccccc3C2)cc2oc3ccccc3c21	44.5%
COc1cccc(CNc2ccc3c(c2)CCC3)c1	30.4%
O=C(NC1CCCCC1)c1noc2c1CCCCC2	71.2% (active)
CCCCNC(=O)Nc1nnc(-c2ccc(Cl)cc2)o1	54.4% (active)
CNC(=O)c1ccsc1NC(=O)c1sc2ccccc2c1Cl	58.8% (active)
O=[N+]([O-])c1ccc(N2CCN(c3ccc(Cl)nn3)CC2)c(Cl)c1	47.7%
CCNc1ccc(Br)cc(C(=O)/C=C/c2c(Cl)cccc2Cl)c1=O	42.6%
O=[N+]([O-])c1ccc(-c2ccn[nH]2)o1	36%
Cc1ccc(C(=O)/C=C/c2ccc3c(c2)OCO3)o1	32.1%
OCCN(CCO)c1ncnc2c1oc1ccc(Br)cc12	29.6%
CCCc1cc(C(=O)Nc2cccc(Cl)c2)no1	81.6% (active)
O=CC1=C(c2ccccc2)Oc2ccccc2O1	93.3% (active)
COc1ccc(C2=NN3C(=O)c4c(ccc(OC)c4OC)C3C2)cc1 (stereo unspecified)	50.4% (active)
CCOC(=O)C1CCCCN1Cc1cccc(F)c1 (stereo unspecified)	27.4%
CN1CCC(Oc2ccc(Sc3ccccc3)cc2)CC1	40.5%

SMILES	inhibition
COc1ccc(/C=N\NC(=O)c2cc(OCC(F)(F)F)ccc2OCC(F)(F)F)cc1	27.6%
COc1ccc2c(c1)CC/C(=C/c1ccco1)C2=O	68.5% (active)
CCOC(=O)Nc1cccc(Nc2ccccc2)c1	59.8% (active)
CCOC(=O)c1ccc(NC(=O)CSc2nnc(CNc3ccc(C)cc3)n2C)cc1	31.4%
CCOCCCn1c(=NC(C)=O)c(C(=O)OCC)cc2c(=O)n3ccccc3nc21	19.2%
Cc1ccc(C(=O)NCc2ccco2)cc1S(=O)(=O)Nc1cccc(Cl)c1	38.6%
CCOc1ccc(OCCSc2nc3ccccc3o2)cc1	44.1%
Cc1ccc(C(=O)O)cc1N=Cc1cc(Br)cc(Br)c1O	83.5% (active)
Cc1ccc(S(=O)(=O)NCc2ccc(C(=O)NCCCN3CCC(Cc4ccccc4)CC3)cc2)cc1	20.4%
Cc1ccc(F)cc1NCC(=O)Nc1ccc(Br)cc1	41.2%
CCOc1cc(C(=O)OCC(=O)Nc2ncc(Cl)c(C)c2Cl)ccc1OCC(=O)N1CCOCC1	33.8%
Nc1c2c(nc3sc4c(c13)CCCCC4)CCCCC2	69% (active)
CCCCCCCCCCCCCCCCn1cc[n+](C)c1	89.7% (active)
Oc1ccccc1C1N=C(c2ccccc2)NC(c2ccccc2)=N1	28.9%
COc1cccc(/C=N/NC(=O)CNC(=O)C2COc3ccccc3O2)c1O (stereo unspecified)	42.9%
CSc1ccc(/C=C/C(=O)c2ccc(NC(C)=O)cc2)cc1	75.5% (active)
CC(=O)c1ccc(NC(=O)/C=C/c2ccc(C)cc2)cc1	60.4% (active)
O=C(NCc1ccc(F)cc1)c1cc(-c2ccco2)on1	52.4% (active)
CC(C)NCCOCCOc1ccc(Cl)cc1Br	39.3%
CCCCN(C)CCC(=O)Nc1ccc(Cl)cc1	39.2%
COC(=O)c1cccc(NC(=O)/C=C/c2ccc3c(c2)OCO3)c1	77.6% (active)
OC(CN1CCN(Cc2ccccc2)CC1)Cn1c2ccccc2c2ccccc21 (stereo unspecified)	56.6% (active)

SMILES	inhibition
CCCNCC1COc2ccccc2O1 (stereo unspecified)	37.9%
COC(=O)CSC1=C(C#N)C(=O)NC(c2ccccc2)S1 (stereo unspecified)	39.5%
Cn1cnc([N+](=O)[O-])c1S(=O)(=O)c1ccc(Cl)cc1	13.2%
COc1ccc(OC)c(S(=O)(=O)Nc2ccc(O)c3ccccc23)c1	28.8%
Cc1ccc(Nc2nc(N)c([N+](=O)[O-])c(NCc3ccco3)n2)cc1C	60.8% (active)
COc1ccc(OCC(=O)NC(=S)N2CCCc3ccccc32)cc1	37.9%
COCC(=O)OCC(=O)Nc1cc(C(C)(C)C)nn1-c1ccccc1	21.4%
O=C(Cc1ccc([N+](=O)[O-])cc1)c1ccc(O)cc1O	49.1%
CCOC(=O)c1ccc(N2CCOCC2)c(NC(=O)COCC(=O)O)c1	9.9%
O=C(CNC(c1ccccc1)c1ccccc1)Nc1c(F)cccc1F	39.8%
Cc1cccc2sc(N(CCCN(C)C)C(=O)c3sc4ccccc4c3Cl)nc12	63.2% (active)
Cc1[nH]n(-c2ccccc2)c(=O)c1C(C[N+](=O)[O-])c1ccc(Cl)cc1 (stereo unspecified)	87.4% (active)
Clc1ccc2c(N/N=C/c3ccc(Br)cc3)ccnc2c1	55.6% (active)
CC(C)(CN1CCN(Cc2ccccc2)CC1)NS(=O)(=O)c1ccc(Cl)cc1	41.8%
COc1cc(C(=O)CCN2CCC(c3ccccc3)C2)cc(OC)c1OC (stereo unspecified)	44.2%
Cc1ccc2c(c1)c1c3n2CCCNC3CCC1 (stereo unspecified)	33%
COc1cccc(F)c1C(C[N+](=O)[O-])c1c(N)n(C)c(=O)n(C)c1=O (stereo unspecified)	97.7% (active)
Cc1cc(N/N=C/c2ccc(Cl)cc2)nc(NCc2ccccc2)n1	78.7% (active)

Source: PubChem BioAssay AID488857 (Sanford-Burnham Center for Chemical Genomics, 2010)
